In PubChem BioAssay (Tox21):
Inconclusive results are not listed. Active and inactive are the calls of the source. Unless noted, calls come from the whole dose curve; as a rule, active = well fitted curve in the direction sought with a large enough effect in the repeat runs; inconclusive = weak or mixed curves; inactive = no such curve, though single readings can be large; an effect the other way counts as inactive or inconclusive.

Legend:
[1] = qHTS RealTime-Glo MT Cell Viability Assay in HEK293 cells - 24 hour (AID 1224886); note: top concentration of the series differs between compounds; nearly all actives have a fitted effect of over 50% in size
Summary of the method: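 HEK293 cells were seeded at 600 cells/well together with NanoLuc luciferase and cell-permeant prosubstrate, preincubated 5 h at 37 C/5% CO2, then given compound in DMSO by pintool. Luminescence from viable-cell prosubstrate reduction was read repeatedly over 40 h.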

[2] = qHTS RealTime-Glo MT Cell Viability Assay in HEK293 cells - 8 hour (AID 1224887); note: top concentration of the series differs between compounds; nearly all actives have a fitted effect of over 50% in size
Summary of the method: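 Kinetic, non-lysing viability readout. Seed HEK293 (600/well) with reagent, incubate 5 h at 37 C/5% CO2, pin 23 nL compound in DMSO, incubate at 37 C, read luminescence at 0, 8, 16, 24, 32, 40 h.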

[3] = A CellTox Green Cytotoxicity Assay to monitor cytotoxicity in HEK293 cells - 16 hour (AID 1224888); note: nearly all actives have a fitted effect of over 35% in size
Summary of the method: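 Real-time, in one plate: 600 HEK293 cells/well with dead-cell DNA dye, pinned compound after 5 h, 37 C incubation over 40 h; viable cells give no appreciable fluorescence.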

[4] = qHTS RealTime-Glo MT Cell Viability Assay in HepG2 cells - 0 hour (AID 1224889); note: nearly all actives have a fitted effect of over 50% in size
Summary of the method: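 HepG2 cells were seeded at 600 cells/well together with NanoLuc luciferase and a cell-permeant prosubstrate, preincubated 5 h at 37 C/5% CO2, then pin-dosed with compounds in DMSO. Nonlytic luminescence from viable cells was read at each time point.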

[5] = A CellTox Green Cytotoxicity Assay to monitor cytotoxicity in HepG2 cells - 8 hour (AID 1224890); note: nearly all actives have a fitted effect of over 45% in size
Summary of the method: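 Cytotoxicity was tracked as dead-cell DNA fluorescence in HepG2 cells treated with test compounds at 37 C; each time-point value comes from one kinetic series spanning 0, 8, 16, 24, 32 and 40 h.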

[6] = qHTS assay to identify small molecule antagonists of the estrogen receptor alpha (ER-alpha) signaling pathway using the BG1 cell line in the presence of 0.1 nM 17-beta-estradiol - cell viability counter screen (AID 1259241); note: nearly all actives have a fitted effect of over 40% in size
Summary of the method: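 Estradiol-stimulated (0.1 nM) VM7Luc4E2 cells exposed to compounds 22 hr; viability measured by fluorescence of cleaved CellTiter-Fluor substrate after 30 min.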

[7] = qHTS assay to identify small molecule antagonists of the androgen receptor (AR) signaling pathway using the MDA cell line in the presence of 0.5 nM R1881 - cell viability counter screen (AID 1259242); note: nearly all actives have a fitted effect of over 45% in size
Summary of the method: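 Cells seeded at 3,000/well and allowed 5 hr at 37C, 0% CO2 before compound transfer and R1881 (0.5 nM final) addition; 16 hr later, live-cell protease fluorescence indicated cytotoxicity.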

[8] = molecular target: Estrogen receptor (Homo sapiens) (UniProt P03372); assay: qHTS assay to identify small molecule antagonists of the estrogen receptor alpha (ER-alpha) signaling pathway using the BG1 cell line in the presence of 0.1 nM 17-beta-estradiol (AID 1259244); note: nearly all actives have a fitted effect of over 50% in size
Chain of Estrogen receptor (Homo sapiens) (P03372 whole entry, looked up): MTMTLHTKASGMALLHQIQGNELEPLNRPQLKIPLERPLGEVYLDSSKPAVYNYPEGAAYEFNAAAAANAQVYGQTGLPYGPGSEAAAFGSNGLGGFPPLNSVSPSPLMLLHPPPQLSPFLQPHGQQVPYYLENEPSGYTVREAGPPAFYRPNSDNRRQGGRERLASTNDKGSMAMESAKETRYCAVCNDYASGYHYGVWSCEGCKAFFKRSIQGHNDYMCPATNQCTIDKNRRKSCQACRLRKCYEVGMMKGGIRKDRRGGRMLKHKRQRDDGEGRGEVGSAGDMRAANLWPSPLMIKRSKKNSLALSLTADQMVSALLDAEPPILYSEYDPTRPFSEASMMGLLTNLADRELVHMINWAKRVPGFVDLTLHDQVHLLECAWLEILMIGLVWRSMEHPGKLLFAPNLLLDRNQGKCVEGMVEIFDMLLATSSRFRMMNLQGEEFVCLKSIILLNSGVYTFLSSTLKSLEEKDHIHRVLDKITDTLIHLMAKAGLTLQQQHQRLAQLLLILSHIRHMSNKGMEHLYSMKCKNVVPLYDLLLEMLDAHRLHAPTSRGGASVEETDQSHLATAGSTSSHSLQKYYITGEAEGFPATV
Summary of the method: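 Luciferase signal from VM7Luc4E2 ERE-reporter cells, co-dosed with test compound and 0.1 nM final 17beta-estradiol for 22 h, read with ONE-Glo.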

[9] = qHTS assay to identify small molecule HDAC inhibitors (AID 1259364);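 note: wild-type HCT-116 cells with endogenous class I/II HDAC activity; top concentration of the series differs between compounds; nearly all actives have a fitted effect of over 45% in size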
Summary of the method: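 HCT-116 wt cells, 1,500/well, overnight attach. Compounds (DMSO) 2 h, 37 °C. HDAC-Glo I/II, 30 min RT. Luminescence.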

[10] = qHTS assay to identify small molecule HDAC inhibitors - cell viability counter screen (AID 1259365)
Summary of the method: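 After overnight seeding at 1,500 cells per well, wild-type HCT-116 cultures took up compounds in DMSO for 2hr at 37 C. Viable cell content came from luminescence with CellTiter-Glo.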

[11] = qHTS assay to identify small molecule agonists of the sonic hedgehog signaling (Shh) pathway - cell viability counter screen (AID 1259366); note: nearly all actives have a fitted effect of over 50% in size
Summary of the method: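 Same-well cytotoxicity read. Gli1-Luc reporter 3T3 cells; compounds 24hr, 37C/5% CO2; CellTiter-Fluor fluorescence.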

[12] = qHTS assay to identify small molecule antagonists of the sonic hedgehog signaling (Shh) pathway - cell viability counter screen (AID 1259367); note: nearly all actives have a fitted effect of over 55% in size
Summary of the method: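 CellTiter-Fluor signal in conditioned medium-stimulated 3T3 Gli1-Luc cells, 23 hr compound exposure, 37C.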

[13] = qHTS assay to identify small molecule agonists of the sonic hedgehog signaling (Shh) pathway (AID 1259368; calls by dose curve;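 note: NIH/3T3-derived 3T3Gli1-Luc cells carrying a stable Gli1-driven firefly luciferase reporter; series mostly up to about 92 µM; nearly all actives have a fitted effect of over 15% in size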)
Summary of the method: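 Following a 24 hr incubation with DMSO-dissolved compounds at 37 C, 5% CO2, Gli1-Luc NIH/3T3-derived cells received luciferase reagent for 30 min at room temperature prior to luminescence measurement.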

[14] = qHTS assay to identify small molecule antagonists of the sonic hedgehog signaling (Shh) pathway (AID 1259369; calls by dose curve; note: nearly all actives have a fitted effect of over 45% in size)
Summary of the method: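 Read-out is luminescence from a firefly luciferase gene controlled by the Gli1 response element, in 3T3Gli1-Luc cells pre-incubated 4hr then exposed to compounds and conditioned medium for 24hr.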

[15] = molecular target: Estrogen receptor beta (Homo sapiens) (UniProt Q92731); assay: qHTS assay to identify small molecule agonists of the estrogen receptor beta (ER-beta) signaling pathway (AID 1259377; active = well fitted activation curve with a large enough effect in the signal ratio in the repeat runs, not every such curve was filed as active; the % refers to the signal ratio)
Chain of Estrogen receptor beta (Homo sapiens) (Q92731 whole entry, looked up): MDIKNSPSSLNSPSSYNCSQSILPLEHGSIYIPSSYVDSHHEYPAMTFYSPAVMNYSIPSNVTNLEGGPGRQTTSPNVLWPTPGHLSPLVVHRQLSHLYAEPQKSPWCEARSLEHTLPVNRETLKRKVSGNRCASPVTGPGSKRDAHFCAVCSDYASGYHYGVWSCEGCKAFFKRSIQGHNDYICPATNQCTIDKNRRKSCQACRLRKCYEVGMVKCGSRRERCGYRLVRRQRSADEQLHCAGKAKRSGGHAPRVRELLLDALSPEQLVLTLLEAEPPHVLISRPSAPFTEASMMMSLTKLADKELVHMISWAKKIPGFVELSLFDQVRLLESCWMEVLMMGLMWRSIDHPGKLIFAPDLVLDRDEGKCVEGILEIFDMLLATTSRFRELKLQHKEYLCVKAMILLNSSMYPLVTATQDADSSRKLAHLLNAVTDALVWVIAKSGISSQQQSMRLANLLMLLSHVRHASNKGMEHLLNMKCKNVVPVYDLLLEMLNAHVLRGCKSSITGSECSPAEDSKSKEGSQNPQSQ
Summary of the method: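 Read-out: beta-lactamase FRET fluorescence. Cell line: ER-beta-UAS-bla HEK293T in 2% charcoal-stripped FBS. Exposure: 16 hr at 37C. Substrate step: 2 h at room temperature.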

[16] = molecular target: Estrogen receptor beta (Homo sapiens) (UniProt Q92731); assay: qHTS assay to identify small molecule antagonists of the estrogen receptor beta (ER-beta) signaling pathway (AID 1259378; active = well fitted inhibition curve with a large enough effect in the signal ratio in the repeat runs, not every such curve was filed as active; the % refers to the signal ratio)
Summary of the method: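 Antagonist mode: compounds added to beta-lactamase reporter HEK293T ER-beta-UAS cells stimulated with E2 (1nM final), 16 hr at 37C. LiveBLAzer B/G FRET substrate, 2 hours room temperature, fluorescence read-out.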

[17] = qHTS assay to identify small molecule agonists of the androgen receptor (AR) signaling pathway in the presence of an antagonist - cell viability counter screen (AID 1259379);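 note: MDA-kb2 human breast cancer cells carrying an MMTV luciferase reporter; series mostly up to about 92 µM; nearly all actives have a fitted effect of over 25% in size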
Summary of the method: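 Each compound was tested at 15 concentrations on MDA-kb2 cells in the presence of 3.0uM nilutamide. Viability was measured by CellTiter-Fluor fluorescence after a 16 hr incubation at 37C in a CO2-free atmosphere.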

[18] = qHTS assay to identify small molecule agonists of the estrogen receptor beta (ER-beta) signaling pathway - cell viability counter screen (AID 1259380); note: nearly all actives have a fitted effect of over 30% in size
Summary of the method: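 Compounds dissolved in DMSO were pin-transferred onto ER-beta-UAS-bla HEK293T cells that had settled 6 hr, and exposure ran 16 hr at 37C. Following the reporter read, CellTiter-Glo luminescence after 30 min at room temperature indicated cytotoxicity.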

[19] = qHTS assay to identify small molecule phospholipidosis (PLD) inducers (AID 1259344; active = well fitted curve in the direction sought with a large enough effect; an effect the other way counts as inactive or inconclusive)
Summary of the method: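 Accumulated phospholipid, stained red by LipidTOX during 24 h compound treatment of HepG2 cells at 37 C, is quantified from images as pit number and intensity, normalised per cell using Hoechst-stained nuclei.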
% is set by controls: 0 for no effect and ±100 for the full control effect.

CC(C)Nc1ccccc1
inactive: Potency [1] | Potency [2] | Potency [3] | Potency [4] | Potency [5] | outcome [6] | outcome [7] | outcome [8] | Potency [9] | outcome [10] | outcome [11] | outcome [12] | outcome [13] | Potency [14] | Potency [15] | Potency [16] | outcome [17] | outcome [18]

CO/N=C(/C(=O)N[C@@H]1C(=O)N2C(C(=O)[O-])=C(C[n+]3ccn4ncccc43)CS[C@H]12)c1nsc(N)n1
inactive: Potency [1] | Potency [2] | Potency [3] | Potency [4] | Potency [5] | outcome [6] | outcome [7] | outcome [8] | outcome [19] | outcome [10] | outcome [11] | outcome [12] | outcome [13] | Potency [14] | Potency [15] | Potency [16] | outcome [17]

COc1cc2c(cc1OC)CN(C(=O)[C@H](C)N[C@@H](CCc1ccccc1)C(=O)O)[C@H](C(=O)O)C2
inactive: Potency [1] | Potency [2] | Potency [3] | Potency [4] | Potency [5] | outcome [6] | outcome [7] | outcome [8] | Potency [9] | outcome [10] | outcome [11] | outcome [12] | outcome [13] | Potency [14] | Potency [15] | Potency [16] | outcome [17] | outcome [18]

CC1(C)Oc2ccc(C#N)cc2[C@@H](N2CCCC2=O)[C@@H]1O
inactive: Potency [1] | Potency [2] | Potency [3] | Potency [4] | Potency [5] | outcome [6] | outcome [7] | outcome [8] | outcome [19] | outcome [11] | outcome [12] | outcome [13] | Potency [14] | Potency [15] | Potency [16] | outcome [17]

CC1(C)[C@H]2CC[C@](C)(C2)[C@H]1O
inactive: Potency [1] | Potency [2] | Potency [3] | Potency [4] | Potency [5] | outcome [6] | outcome [7] | outcome [8] | Potency [9] | outcome [10] | outcome [11] | outcome [12] | outcome [13] | Potency [14] | Potency [15] | outcome [17] | outcome [18]

CC1c2ccccc2CN1NC(=O)c1ccc(Cl)c(S(N)(=O)=O)c1 (centres undefined)
inactive: Potency [1] | Potency [2] | Potency [3] | Potency [4] | Potency [5] | outcome [6] | outcome [7] | outcome [8] | PLD induction [19] -1.83% [at 1.53 µM] | outcome [10] | outcome [11] | outcome [12] | outcome [13] | Potency [14] | Potency [15] | Potency [16] | outcome [17] | outcome [18]
